Experiment [1] has as its target Aldehyde dehydrogenase, mitochondrial (Homo sapiens) (UniProt P05091). The experiment is described as follows: qHTS for Inhibitors of the Aldehyde Dehydrogenase Family (ALDH2) Confirmatory screens (AID 2061303; active means well fitted inhibition curve with a large enough effect; title and protocol of this record describe different tests; further: nearly all actives have a fitted effect of over 45% in size; further: potency means the concentration at half of the fitted maximal effect).
The nature of experiment [2]: qHTS for Inhibitors of the Aldehyde Dehydrogenase Family (ALDH1A2, ALDH1A3, ALDH2, ALDH3A1) (AID 2061307; further: nearly all actives have a fitted effect of over 50% in size; on Potency: test system not described further here; potency means the concentration at half of the fitted maximal effect). (In qHTS, concentration-response curves come from the screen itself.)
Experiment [3] concerns the target Retinaldehyde dehydrogenase 3 (Homo sapiens) (UniProt P47895). The experiment can be described thus: qHTS for Inhibitors of the Aldehyde Dehydrogenase Family (ALDH1A3) Confirmatory screens (AID 2061311). Further: nearly all actives have a fitted effect of over 60% in size. Further: potency means the concentration at half of the fitted maximal effect.
Experiment [4] has as its target Retinal dehydrogenase 2 (Homo sapiens) (UniProt O94788). The experiment is described as follows: qHTS for Inhibitors of the Aldehyde Dehydrogenase Family (ALDH1A2) Confirmation screens (AID 2061314). Further: nearly all actives have a fitted effect of over 65% in size. Further: potency means the concentration at half of the fitted maximal effect.
Experiment [5] concerns the target Aldehyde dehydrogenase 1A1 (Homo sapiens) (UniProt P00352). The experiment is described as follows: qHTS for Inhibitors of the Aldehyde Dehydrogenase Family (ALDH1A1) Confirmatory screens (AID 2061316). Further: nearly all actives have a fitted effect of over 65% in size. Further: potency means the concentration at half of the fitted maximal effect.
The target in experiment [6] is Retinaldehyde dehydrogenase 3 (Homo sapiens) (UniProt P47895). The experiment can be described thus: qHTS for Inhibitors of the Aldehyde Dehydrogenase Family (ALDH1A3) Primary screen (AID 2061315).
The target of experiment [7] is Aldehyde dehydrogenase, mitochondrial (Homo sapiens) (UniProt P05091). The experiment is described as follows: qHTS for Inhibitors of the Aldehyde Dehydrogenase Family (ALDH2) Primary screen (AID 2061308). Further: nearly all actives have a fitted effect of over 55% in size.
Experiment [8] addresses Retinaldehyde dehydrogenase 3 (Homo sapiens) (UniProt P47895). The experiment is described as follows: qHTS for Inhibitors of the Aldehyde Dehydrogenase Family (ALDH1A3) Validation screen (AID 2061312). Further: nearly all actives have a fitted effect of over 45% in size.

Inconclusive results are not listed. Active and inactive are the calls of the source. Unless noted, the call rests on the fitted dose curve; in most records, active means well fitted curve in the direction sought with a large enough effect; inconclusive means small, poorly fitted or top-dose-only effect, or another doubt; inactive means no such curve, though single readings can be large; an effect the other way counts as inactive or inconclusive.

Regarding `Oc1ccc(CNc2ccccc2F)c2cccnc12`, the Potency in experiment [1] is 2.83 µM (active); in experiment [4], 5.65 µM (active); in experiment [5], 2.25 µM (active). Besides, the Potency result in experiment [2] and in experiment [3] was “inactive” throughout.
For `OCc1ccc(-c2ccc3ncnc(N4CCOCC4)c3c2)o1`, the Potency in experiment [1] is 11.3 µM (active); in experiment [2], 1 µM (active); in experiment [5] it was 3.18 µM (active). Also, the Potency result in experiment [6] is “inactive”.
Consider `Cc1cc(-c2nnc3n2CCCCC3)c(C)n1-c1cccc(C#N)c1`, for which the Potency entry in experiment [1], in experiment [2], in experiment [4] and in experiment [6] was “inactive” in each case.
As to `O=C(O)c1ccc(-n2cccc2/C=C2\SC(=O)N(Cc3cccc(Cl)c3)C2=O)cc1`, the Potency was 11.3 µM (active) in experiment [1], 1.79 µM (active) in experiment [2] and 7.98 µM (active) in experiment [5]. Also, the Potency entry in experiment [6] is “inactive”.
On to `O=C1CCCC2=C1C(c1ccccc1Cl)N=C(c1ccccn1)N2` (configuration not stated), for which the Potency entry in experiment [1], in experiment [2] and in experiment [6] was “inactive” throughout.
Turning to `CC(C)(C)OC(=O)N1CCN(c2ccc(NCc3cnc(-c4ccc(C#N)cc4)s3)cc2)CC1`, the Potency in experiment [1] is 1.79 µM (active); in experiment [2], 2.83 µM (active); in experiment [5] it was 11.3 µM (active). Moreover, the Potency entry in experiment [4] and in experiment [6] was “inactive” each time.
On to `O=S1(=O)N=C(Oc2ccccc2Br)c2ccccc21`, for which the Potency entry in experiment [1], in experiment [2] and in experiment [6] was “inactive” each time.
For the compound `COc1ccnc(NC(=S)N2CCN(c3ccccc3C(F)(F)F)CC2)c1`, the Potency result in experiment [1] is “inactive”. The Potency in experiment [2] was 14.1 µM (active); in experiment [4], 11.3 µM (active); in experiment [5], 5.65 µM (active).
With `COc1cc(NC(=S)N2CCN(c3cccc(C(F)(F)F)c3)CC2)nc2ccccc12`, the Potency is 25.1 µM (active) in experiment [1] and 7.94 µM (active) in experiment [4]. The Potency entry in experiment [2] and in experiment [6] was “inactive” throughout.
In the case of `C[C@H]1[C@H](/C=C/c2ccc(-c3ccccc3C#N)cn2)[C@@H]2[C@@H](C)OC(=O)[C@@H]2C[C@@H]1C`, the Potency entry in experiment [1], in experiment [7], in experiment [3], in experiment [8], in experiment [4] and in experiment [6] was “inactive” in each case. The Potency in experiment [5] is 1.27 µM (active).
With `COc1ccc(C2N(Cc3ccccc3)C(=O)c3ccccc3N2C)cc1COc1ccc(NC(C)=O)cc1` (configuration not stated), the Potency result in experiment [1] and in experiment [6] was “inactive” in each case. Also, in experiment [2], the Potency was 10.1 µM (active).
For `CCc1nc2nc(C)cc(Nc3ccc(Br)cc3F)n2n1`, the Potency result in experiment [1], in experiment [2], in experiment [4] and in experiment [5] was “inactive” in each case.
As to `Cc1ccc(OCCn2c(CCNC(=O)c3ccc(N)cc3)nc3ccccc32)cc1`, the Potency in experiment [1] was 10.1 µM (active); in experiment [2] it was 0.896 µM (active); in experiment [4], 7.98 µM (active); in experiment [5], 3.18 µM (active). In addition, the Potency entry in experiment [6] is “inactive”.
As to `CN1CCN(c2nn3c(=O)c4ccccc4nc3s2)CC1`, the Potency result in experiment [1] and in experiment [7] was “inactive” throughout. Moreover, the Potency in experiment [3] is 8.96 µM (active).
`Cc1ccnc(NC(=S)N2CCN(C)CC2)c1`: the Potency result in experiment [1], in experiment [2] and in experiment [4] was “inactive” in each case. Also, in experiment [5], the Potency was 20.1 µM (active).
Regarding `O=C(O)c1ccccc1SC1=NS(=O)(=O)c2ccccc21`, the Potency result in experiment [1], in experiment [2], in experiment [4], in experiment [6] and in experiment [5] was “inactive” in each case.
With `N#Cc1cccc(NC(=S)N[C@H]2CO[C@H]3[C@@H]2OC[C@@H]3n2nnnc2Oc2cccc(N3CCOCC3)c2)c1`, the Potency result in experiment [1] and in experiment [4] was “inactive” each time. The values for the Potency in experiment [2] and in experiment [5] were 6.31 µM (active) and 10.2 µM (active), respectively.
As for `Cc1ccc(C(=O)NC2CCN(Cc3cccc(-c4cccc(C)c4)c3)CC2)cc1`, the Potency entry in experiment [1], in experiment [2], in experiment [4] and in experiment [5] was “inactive” throughout.
Regarding `O=C(Nc1ccc(Cl)c(Cl)c1)Nc1cccc(-c2ccncc2)n1`, the Potency result in experiment [1], in experiment [2], in experiment [4], in experiment [6] and in experiment [5] was “inactive” each time.
Regarding `CC(=O)c1ccc(N2CCN(C(=O)Nc3ccc(C(C)C)cc3)CC2)cc1`, the Potency entry in experiment [1] and in experiment [2] was “inactive” throughout. In addition, in experiment [5], the Potency is 3.24 µM (active).
For the compound `COc1ccc(NC(=O)O[C@@H]2CO[C@H]3[C@@H]2OC[C@@H]3n2nnnc2SCc2ccco2)cc1`, the Potency result in experiment [1] was “inactive”. For the same compound, the figures for the Potency in experiment [2] and in experiment [5] were 12.9 µM (active) and 10.2 µM (active), respectively.
Consider `CC(=O)N1CCN(c2ccc(NCc3ccc(C)cc3)cc2)CC1`, for which the Potency entry in experiment [1] and in experiment [7] was “inactive” in each case. Further, the Potency in experiment [3] is 22.5 µM (active); in experiment [4], 11.3 µM (active).
Take `Oc1cc(NCCc2cccnc2)cc2cccnc12`: the Potency entry in experiment [1], in experiment [7] and in experiment [4] was “inactive” throughout. The Potency in experiment [3] is 0.4 µM (active).
Consider `Cc1c(C(=O)N(C)CC2CCCO2)[nH]c2c1C(=O)CC(c1ccco1)C2` (configuration not stated), for which the Potency result in experiment [1] and in experiment [7] was “inactive” in each case. Further, the Potency in experiment [3] was 15.9 µM (active); in experiment [4], 12.7 µM (active).
As to `N#Cc1ccc(-c2ccc(CNc3ccc(N4CCN5CCCCC5C4)cc3)o2)cc1` (configuration not stated), the Potency in experiment [1] was 0.0252 µM (active); in experiment [2], 0.449 µM (active); in experiment [5], 8.96 µM (active). Besides, the Potency entry in experiment [4] and in experiment [6] was “inactive” throughout.
On to `CC(=O)/C=C1/C(=O)N(C)c2ccccc21`, for which the Potency result in experiment [1] and in experiment [2] was “inactive” throughout. The Potency was 14.2 µM (active) in experiment [4] and 4 µM (active) in experiment [5].
For `COc1cc(O)c(C(CC(=O)N2CCCC(CN3CCCCC3)C2)c2ccc3c(c2)OCO3)c(OC)c1` (configuration not stated), the Potency entry in experiment [1] and in experiment [7] was “inactive” throughout.
Turning to `CCCCc1ccc(NC(=O)CSc2nc3ccccc3nc2N2CCOCC2)cc1`, the Potency result in experiment [1], in experiment [2] and in experiment [5] was “inactive” each time.

Values taken from PubChem BioAssay (NCATS).
